# The full list was thinned out, with hits kept by preference.
# HT1080 IDH1KD tx: qHTS for induction of synthetic lethality in tumor cells producing 2HG: qHTS for the HT-1080-IDH1KD cell line | HT-1080 IDH1 knockdown viability, ATP luminescence, 48 h | Potency, µM (top dose mostly 46.1 µM), for inactives: at the highest dose activity, negative = toxicity, actives largely listed as cytotoxic | actives 2% (n = 360,000) | AID 686971, 2013;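 also: potency is read from the fitted curve at half-maximal effect; 0% = DMSO wells and -100% = cell-free medium wells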
#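 HT-1080-IDH1KD cells (IDH1 knocked down), 750/well in RPMI with 5% FBS, treated with compound 48 h at 37 degrees C. Viability by CellTiter-Glo luminescence, normalised to DMSO and no-cell wells; concentration-response curves classed.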
# DT40 TDP1 CPT: qHTS for Inhibitors of human tyrosyl-DNA phosphodiesterase 1 (TDP1): qHTS in cells in presence of CPT; chicken DT40 Tdp1-/-;hTDP1 cells + 20 nM CPT, ATP luminescence, 48 h; Potency, µM (series often up to 46.2 µM), without a hit: at the top dose activity change, negative = growth inhibition, most hits filed as inhibitors; actives 12% (n = 420,000); also: potency is read from the fitted curve at half-maximal effect; nearly all actives have a fitted effect of over 55% in size
#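 Chicken DT40 Tdp1-/- cells stably complemented with human TDP1 were seeded at 400 cells/well in medium containing 20 nM camptothecin, exposed to pin-transferred compounds, and grown at 37 °C for at least 48 hr. Viability was read as ATP luminescence.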
# IL1B secr inh: qHTS for Inhibitors of Inflammasome Signaling: IL-1-beta AlphaLISA Primary Screen. THP-1 LPS/ATP IL-1B secretion, AlphaLISA, 16 h; stronger effect = lower value. activity change, % at 57.5 µM. actives 4.7% (n = 360,000). AID 743279, 2014; in the data active = activity change below about -50%; inconclusive = mostly about -30% to -49%
#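 Secreted IL-1B measured by AlphaLISA bead assay after 16 h compound exposure of THP-1 cells; compounds (final up to 57.5 uM) added 1 h before LPS (250 ng/mL) and ATP (1.25 mM) stimulation; lower signal means less secretion.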
# HT1080NT lethal: qHTS for induction of synthetic lethality in tumor cells producing 2HG: qHTS for the HT-1080-NT fibrosarcoma cell line. actives 1.6% (n = 360,000). HT-1080-NT fibrosarcoma viability, CellTiter-Glo ATP luminescence, 48 h. Potency, µM (top dose mostly 46.1 µM), for inactives: at the highest dose activity, negative = less viability, most hits filed as cytotoxic;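 also: NT is the 2HG producing partner of a matched IDH1 knockdown line; potency is read from the fitted curve at half-maximal effect; 0% = DMSO-treated cells and -100% = media-only wells without cells; nearly all actives have a fitted effect of over 55% in size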
#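 Viability by CellTiter-Glo luminescence after 48 h compound exposure at 37C of HT-1080-NT cells (750/well, RPMI, 5% FBS). % activity scaled between DMSO wells and medium-only wells, then curve-fitted and categorized by curve class.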
# 12-LOX inh: Primary qHTS assay for inhibitors of human arachidonate 12S-lipoxygenase (ALOX12): Round 2 | purified 12hLO, xylenol orange hydroperoxide absorbance | AID 1671190, 2021 | Polyunsaturated fatty acid lipoxygenase ALOX12 (Homo sapiens), P18054 | actives 1.1% (n = 580,000) | Potency, µM (titrated, usually from 108 µM), without a hit: top-dose activity change, negative = inhibition, usual class: inhibitors; also: potency is read from the fitted curve at half-maximal effect
# Target sequence (P18054 whole entry, looked up): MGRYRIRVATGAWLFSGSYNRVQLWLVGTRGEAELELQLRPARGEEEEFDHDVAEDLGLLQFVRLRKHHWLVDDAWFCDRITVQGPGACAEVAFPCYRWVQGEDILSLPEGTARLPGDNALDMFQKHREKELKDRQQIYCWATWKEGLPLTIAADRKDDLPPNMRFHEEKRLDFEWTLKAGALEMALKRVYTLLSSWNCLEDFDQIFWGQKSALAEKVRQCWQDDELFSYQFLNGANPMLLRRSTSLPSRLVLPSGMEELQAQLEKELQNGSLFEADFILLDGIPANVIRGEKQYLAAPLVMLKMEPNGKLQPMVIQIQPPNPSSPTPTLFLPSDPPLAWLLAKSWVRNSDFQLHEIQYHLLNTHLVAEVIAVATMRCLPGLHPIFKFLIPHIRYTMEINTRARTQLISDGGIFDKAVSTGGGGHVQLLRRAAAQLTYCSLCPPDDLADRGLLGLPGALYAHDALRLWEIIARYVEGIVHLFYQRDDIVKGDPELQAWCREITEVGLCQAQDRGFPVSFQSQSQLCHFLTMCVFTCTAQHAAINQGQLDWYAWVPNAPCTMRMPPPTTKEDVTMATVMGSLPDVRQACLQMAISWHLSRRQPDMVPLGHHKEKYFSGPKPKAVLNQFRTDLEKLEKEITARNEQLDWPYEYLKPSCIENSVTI
#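 Purified human 12hLO (150 nM final) in 25 mM Hepes, 0.01% Triton X-100, pH 7.0 was preincubated 15 min at room temperature with compound. Then 40 uM arachidonic acid was added, 30 min. Hydroperoxide was read by Fe-XO absorbance ratio 573/405 nm.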
# TDP1 cell noCPT: qHTS for Inhibitors of human tyrosyl-DNA phosphodiesterase 1 (TDP1): qHTS in cells in absence of CPT; DT40 Tdp1-/- hTDP1 cells, no CPT, ATP luminescence, 48 h; actives 15% (n = 420,000); AID 686978, 2013; Potency, µM (series often up to 46.2 µM), for inactives: at the top dose activity change, negative = growth inhibition, actives largely listed as inhibitors; also: potency is read from the fitted curve at half-maximal effect; nearly all actives have a fitted effect of over 55% in size
#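 Chicken DT40 Tdp1-/- cells stably complemented with human TDP1 were seeded at 400 cells/well with DMSO in place of 20 nM camptothecin. After compound pinning, cells grew at least 48 hr at 37 °C; viability read by CellTiter-Glo luminescence.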
# Numbers without * were called inactive; ? = inconclusive; nt = not tested or not shown. Unless noted, calls follow the shape of the dose curve; as a rule, active = well fitted curve in the direction sought with a large enough effect; inconclusive = small, poorly fitted or top-dose-only effect, or another doubt; inactive = no such curve, though single readings can be large; an effect the other way counts as inactive or inconclusive. Unless noted, % is scaled to controls: 0 for no effect and ±100 for the full control effect.
SMILES,HT1080 IDH1KD tx,DT40 TDP1 CPT,IL1B secr inh,HT1080NT lethal,12-LOX inh,TDP1 cell noCPT
O=C(CCN1C(=O)/C(=C/c2ccc(F)cc2)SC1=S)NNC(=O)c1ccncc1,0.2%,?,1.6,0.6%,8.5%,?
Cc1cccc(OCC(=O)Nc2ccc(-c3nc4ccc(C)cc4o3)cc2)c1,nt,nt,nt,nt,-32.8%,nt
COc1ccc2c(=O)c(-c3nc(C)cs3)coc2c1,-16.5%,-20.7%,0.0,-10.7%,-24.9%,-22.7%
COc1cc(NC(=O)N2CCC3(CC2)Nc2ccccc2-n2cccc23)cc(OC)c1OC,nt,20.6µM*,nt,nt,0.0%,?
COc1cccc(CNC(=O)C2CCN(C(=O)N3CC(C)Oc4ccc(C)cc43)CC2)c1 (stereo not drawn),nt,nt,nt,nt,-9.8%,nt
CCOC(=O)C1=C(C)N=C2SC=C(CC(=O)NCC3CCCO3)N2C1c1ccc(Cl)cc1 (stereo not drawn),nt,nt,nt,nt,15.6%,nt
O=C(NN=Cc1ccc2c(c1)CCN2)c1cccs1,0.5%,?,-1.8,3.8%,-21.7%,14.6µM*
CSCCC(NS(=O)(=O)c1ccc2c(c1)OCCO2)C(=O)N(C)Cc1ccc(F)cc1 (stereo not drawn),-6.4%,23.1µM*,-0.6,-1.2%,-17.0%,13µM*
CCCN1CCN(CCCNC(=O)c2ccc3c(Cl)c4c(nc3c2)CCCC4)CC1,?,20.6µM*,-56.2*,?,11.7%,8.2µM*
COCOc1cccc(CN2CCC(C)(Oc3cccc(OC)c3)C2)c1 (stereo not drawn),4.7%,18.4µM*,-24.2,-14.3%,-6.2%,?
Cc1ccc(C(=O)Nc2ccc(Oc3ccc(C(=O)O)c(C(=O)O)c3)cc2)cc1C,1.3%,23.1µM*,11.8,3.4%,-22.5%,0.6%
COc1ccc(-c2nc(SC(C)C(=O)NC(=O)NC3CCCCC3)n[nH]2)cc1 (stereo not drawn),nt,nt,nt,nt,6.4%,nt
O=C(O)/C(=C\c1ccccc1OC(F)F)Sc1nnc(-c2ccc(F)cc2)o1,-22.5%,20.6µM*,-24.4,-0.2%,19.1%,?
COC(=O)c1c(NC(=O)COc2ncnc3ccccc23)sc(C)c1C,0.5%,?,1.4,0.4%,-15.2%,25.9µM*
CCOC(=O)c1ccc(Nc2nc(-c3cccnc3)nc3ccccc23)cc1,?,16.4µM*,-21.4,14.6µM*,-13.4%,9.2µM*
Cn1c(NCc2ccccc2)nc2cc(-c3cccc(C(F)(F)F)c3)sc2c1=O,7.6%,?,0.0,12.0%,13.7%,18.4µM*
CCCC(NC(=O)c1ccc(Cl)nc1)c1ccccc1 (stereo not drawn),nt,nt,nt,nt,-31.2%,nt
CCOC(=O)c1ccc(NC(=O)CCCn2c(=O)c3cccn3c3cccnc32)cc1,nt,?,nt,nt,?,18.4µM*
CC(=O)Oc1ccc(Nc2ccccc2)cc1,?,18.4µM*,0.0,-14.5%,?,?
Cn1cc(CN(C(=O)Nc2ccccc2)C2CCCCC2)c2ccccc21,nt,6.51µM*,nt,nt,-4.9%,8.2µM*
O=C(N/N=C/c1ccc(Cl)c(Cl)c1)c1cccs1,nt,nt,nt,nt,-6.1%,nt
Clc1ccc(-c2cn(-c3ccc(Cl)cc3)c3[n+]2CCCCC3)cc1,-15.4%,8.2µM*,-6.6,-27.6%,154.5%,7.31µM*
Cc1nc(N/N=C/c2ccccn2)sc1C,14.6µM*,1.3µM*,-101.4*,13µM*,-5.4%,1.3µM*
CC(=O)N1CCN(S(=O)(=O)c2cccc(C(=O)NC3CCCC(C)C3C)c2)CC1 (stereo not drawn),-8.2%,-26.1%,14.0,-2.5%,-6.8%,?
CC(C)CCOc1ccc(C(=O)NCC2OCCc3ccccc32)cc1 (stereo not drawn),nt,?,nt,nt,-26.2%,?
O=C(NCc1ccncc1)Nc1cccc(Cl)c1,-6.7%,-6.8%,42.0,-14.7%,0.0%,-20.9%
O=C(Nc1ccc(F)cc1)c1cccc(C(=O)Nc2ccc(F)cc2)c1,8.1%,-9.9%,1.7,-3.6%,0.0%,-23.6%
COc1ccc(-n2nc(C#N)c(Cl)cc2=O)cc1,13µM*,3.26µM*,-105.8*,7.31µM*,-9.8%,4.61µM*
Cc1ccc(C)c(CN2CCn3c(nn(CCCOc4ccc(F)cc4)c3=O)C2=O)c1,nt,nt,nt,nt,11.7%,nt

# Screening results: PubChem, National Center for Advancing Translational Sciences (NCATS)
